Measurements taken from PubChem BioAssay (NCI).
About 83,000 compounds went through this panel and 20% of them were active in at least one assay; those are over-represented in the sample as a whole.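 For each line, cells grew in 96-well plates with the test compound present at a single concentration for 48 hours.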 Values without a mark were called inactive. Active and inactive are the calls of the source. How the source made its calls: active means growth percent below 10; inactive means the rest.

Test system: UACC-257 melanoma
Test: NCI-60 one-dose screen, 48 h (100 = growth as untreated, 0 = no growth, -100 = all killed)
Settings: 10 µM unless noted

Row | Compound | growth
1 | CC[C@H](C)[C@H](N)C(=O)O | 119%
2 | COc1ccc2c(c1)sc1nc(-c3ccccc3)c(-c3cccc4ccccc34)n12 | 68.4%
3 | Cc1ccc(C)c(NC(=O)c2sc3c(=O)[nH]cnc3c2C)c1 | 94.5%
4 | Cc1ccncc1NC=O | 106%
5 | COc1ccc(/C(C)=N/NC(=O)CSc2nc3ccccc3c(=O)n2CCc2ccc(S(N)(=O)=O)cc2)cc1 | 25.9%
6 | COC(=O)OC1C(O[C@H]2C[C@H]3[C@@H]4CC=C5C[C@@H](O)CC[C@]5(C)[C@H]4CC[C@]3(C)[C@H]2[C@H](C)C(=O)CCC(C)C)OCC(O)C1OC1OCC(O)C(O)C1OC(=O)c1ccc(OC)cc1 (some centres undefined) | -55.3% (active)
7 | O=C1CCCN1C1CCN2CCCc3cccc1c32 (centres undefined) | 111%
8 | CC1OC(n2c3ccccc3c3c4c(c5c6ccccc6[nH]c5c32)C(=O)N(CCN[C@H]2CCC[C@@H]2N)C4=O)CC(O)C1O (some centres undefined) | 54.9%
9 | COc1ccc2[nH]cc(C3(c4c[nH]c5ccc(OC)cc45)C(=O)Nc4ccc(F)cc43)c2c1 | 94%
10 | c1cc2c(cc1-c1cnc3nonc3n1)OCO2 | 93%
11 | Nc1c(C(=O)Nc2cccc(Cl)c2)sc2nc3c(cc12)C(=O)CCC3 | 68.9%
12 | O=C(Nc1ccc(Br)cc1)c1ccc(Cl)c(Cl)c1 | 102%
13 | O=C(CSc1nc2c(n1Nc1ccccc1)-c1ccccc1SC2)Nc1nccs1 | 108%
14 | COc1ccc(-c2nc3c(c(-c4ccc(Cl)cc4)nn3-c3ccccc3)c(-c3ccc(O)cc3)c2C#N)cc1 | 65.4%
